Measured values published in PubChem BioAssay (NCI).
The panel holds about 83,000 compounds, 20% with a hit somewhere; the sample as a whole holds those more often.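 Values shown are percent growth following 48 h exposure of cells in 96-well plates to a single concentration of compound; below 10 was considered active.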 Values without a mark were called inactive. Active and inactive are the calls of the source.

Key:
Assay in all cases: NCI-60 one-dose screen, 48 h (100 = growth as untreated, 0 = no growth, -100 = all killed)
Conditions in all cases: 10 µM unless noted
HCT-15 colon = tested on: HCT-15 colon
HT29 colon = tested on: HT29 colon
SNB-75 CNS = tested on: SNB-75 CNS
SNB-19 CNS = tested on: SNB-19 CNS
U251 CNS = tested on: U251 CNS
PC-3 prostate = tested on: PC-3 prostate
SK-MEL-5 melanoma = tested on: SK-MEL-5 melanoma
UACC-62 melanoma = tested on: UACC-62 melanoma
LOX IMVI melanoma = tested on: LOX IMVI melanoma
SK-MEL-28 melanoma = tested on: SK-MEL-28 melanoma
SK-MEL-2 melanoma = tested on: SK-MEL-2 melanoma
EKVX NSCLC = tested on: EKVX NSCLC
SN12C renal = tested on: SN12C renal
UO-31 renal = tested on: UO-31 renal
TK-10 renal = tested on: TK-10 renal
ACHN renal = tested on: ACHN renal
CAKI-1 renal = tested on: CAKI-1 renal
A498 renal = tested on: A498 renal
CCRF-CEM leukemia = tested on: CCRF-CEM leukemia
MOLT-4 leukemia = tested on: MOLT-4 leukemia

SMILES | growth (HCT-15 colon) | growth (HT29 colon) | growth (SNB-75 CNS) | growth (SNB-19 CNS) | growth (U251 CNS) | growth (PC-3 prostate) | growth (SK-MEL-5 melanoma) | growth (UACC-62 melanoma) | growth (LOX IMVI melanoma) | growth (SK-MEL-28 melanoma) | growth (SK-MEL-2 melanoma) | growth (EKVX NSCLC) | growth (SN12C renal) | growth (UO-31 renal) | growth (TK-10 renal) | growth (ACHN renal) | growth (CAKI-1 renal) | growth (A498 renal) | growth (CCRF-CEM leukemia) | growth (MOLT-4 leukemia)
CCCOC(=O)Nc1nc2ccc(SCC)cc2s1 | 54.3% | 31.3% | 90.5% | 84.5% | 85% | 80.8% | 83.6% | 61.2% | 71.1% | 85.9% | 76.2% | 94.3% | 89.6% | 90.7% | 84.9% | 107% | 79.8% | 70.7% | 72.1% | 72.9%
O=C1NC(=O)C(c2coc3cc(Br)ccc23)=C1c1c[nH]c2ccccc12 | 25% | 20.6% | -2.44% (active) | 58% | 29.6% | 67.2% | 80.7% | 35.6% | 44% | 71.5% | 34.1% | 54% | 55% | 58% | 80.8% | 71.3% | 39.2% | 5.34% (active) | 29.1% | 26%
N#Cc1c(-c2cccc(Cl)c2)cc(-c2cccnc2)[nH]c1=O | 44.8% | 115% | 61.1% | 67.9% | 71.8% | 87.3% | 67.1% | 36.6% | 81.2% | 64.4% | 79.7% | 100% | 82.6% | 64.3% | 127% | 89% | 72.8% | 101% | 71.5% | 72.1%
CN(C)c1ccc(/C=N\NC(=O)c2ccc3nc(-c4ccc(Cl)cc4)[nH]c3c2)cc1 | 66.8% | 4.33% (active) | 97.2% | 60.4% | 1.62% (active) | 46.8% | 89% | 88.2% | 34% | 71.9% | 83.3% | 73.2% | 41.2% | 75.4% | 94.4% | 35.7% | 84.9% | 72.9% | 21.4% | 23.6%
C=C1C(=O)O[C@H]2[C@H]1CC/C(COC(=O)NCc1ccc(Cn3c(=O)sn(-c4ccccc4)c3=O)cc1)=C\CC[C@@]1(C)O[C@@H]21 | 32.4% | 20.1% | 9.33% (active) | 92.4% | 40.4% | 64% | 95.1% | 48.2% | 6.38% (active) | 47% | 49.6% | 77.1% | 33.9% | 66.6% | 4.49% (active) | 29.6% | 15.6% | 127% | -9.16% (active) | -5.87% (active)
c1ccc(-c2c(-c3ccccc3)[n+](Cc3ccc4ccccc4c3)cn2Cc2ccc3ccccc3c2)cc1 | -93.3% (active) | -89.9% (active) | -67.6% (active) | -66.4% (active) | -90% (active) | -91.8% (active) | -100% (active) | -73.2% (active) | -99.5% (active) | -91.5% (active) | -79.4% (active) | -46.7% (active) | -76% (active) | -22.4% (active) | -81.2% (active) | -100% (active) | -9.42% (active) | -95.4% (active) | -66% (active) | -67.7% (active)
CCCC(=O)NC(c1ccc2c(c1)OCO2)c1cc(Cl)c2cccnc2c1O (stereo not given) | 30.9% | 21.2% | 6.73% (active) | 23.7% | 17.3% | 34.5% | 37.5% | 11% | 23.4% | 46.1% | 58.7% | 30.1% | 38.1% | -8.37% (active) | 37.6% | 18.1% | 18.1% | 43.6% | 13.2% | 16.6%
COC(=O)c1c2c(c[n+]([O-])c1C)C(=O)C=C(NCc1ccccc1)C2=O | -58.8% (active) | 0.45% (active) | -97.3% (active) | -99.4% (active) | -93.1% (active) | -10.8% (active) | -100% (active) | -81.3% (active) | -74.6% (active) | -71.4% (active) | -70.8% (active) | -98.8% (active) | -91.5% (active) | -100% (active) | -82.4% (active) | -89.7% (active) | -98.2% (active) | -99.3% (active) | 0.673% (active) | -44.3% (active)
CCN(CC)CCOc1ccc(C(=O)/C=C\c2ccc(Cl)cc2Cl)cc1 | 2.05% (active) | -19.6% (active) | 82.9% | 56.7% | 24.9% | 23.3% | 6.5% (active) | -34.5% (active) | -77.3% (active) | 32.5% | 81% | 63.5% | 43.4% | 25% | 75.9% | 52.7% | 55% | 70% | 7.28% (active) | -13.1% (active)
O=[N+]([O-])c1ccccc1Sc1ccccc1[N+](=O)[O-] | 99.1% | 92% | 80.8% | 106% | 90.6% | 87.5% | 97.3% | 100% | 91.8% | 109% | 97.2% | 91.2% | 99.3% | 75.5% | 85.2% | 102% | -54.5% (active) | 81.2% | 107% | 94.8%
COc1ccc(-c2cc(C(=O)N3N=C(c4ccc(N)cc4)CC3c3ccc(Cl)cc3)c3cc(OC)ccc3n2)cc1 (stereo not given) | 22.4% | 45.1% | 87.3% | 92.6% | 74.9% | 22.9% | 88% | 49% | 39% | 48% | 88.5% | 88.1% | 84.5% | 57% | 101% | 47% | 90.5% | 87.8% | 23.1% | 32.5%
C=C1C(=O)O[C@H]2[C@H]1CC/C(CNC(=O)Cc1c[nH]c3ccccc13)=C\CC[C@@]1(C)O[C@@H]21 | 15.6% | 1.86% (active) | 73.9% | 57.5% | 43.9% | 49.9% | 42.1% | -23.5% (active) | -75.3% (active) | -29.9% (active) | 33.5% | 79.3% | 13.9% | 34.9% | -35.9% (active) | 3.84% (active) | 14.7% | 41.2% | -35.9% (active) | -4.65% (active)
O=C(NCc1ccc(Cn2c(=O)sn(-c3ccccc3)c2=O)cc1)OCc1ccc2cccc(O)c2n1 | -30.3% (active) | -52.7% (active) | -22.6% (active) | 44.7% | 9.01% (active) | -68.9% (active) | -84.7% (active) | -61.9% (active) | -95.3% (active) | -62.3% (active) | -5.7% (active) | -35.9% (active) | -46.1% (active) | -99.6% (active) | -81.2% (active) | -99.9% (active) | -85.9% (active) | 39.3% | 0.307% (active) | -24.8% (active)
O=C(/C=C/C12c3ccccc3C(c3ccccc31)C1C(=O)NC(=O)C12)c1ccc(I)cc1 (stereo not given) | 39.7% | 29.6% | 63.6% | 63.4% | 34.5% | 34.5% | 69.5% | 51.9% | 37.8% | 64% | 56.7% | 66.1% | 50.9% | 46.2% | 66.7% | 67.6% | 60.4% | 56.1% | 1.53% (active) | 6.91% (active)
O=C(Nc1ccc(Oc2cccc(Cl)c2)c(Cl)c1)c1cccnn1 | 56.7% | 89.9% | 77.7% | 89.5% | 76.7% | 57.2% | 83.8% | 74.7% | 88.5% | 99.4% | 102% | 87.3% | 83.2% | 64.9% | 75% | 97.9% | 80.8% | 87.4% | 84% | 80.1%
Cc1cc(C)c2c(c1)N(C)c1ncnc(-n3c(C)nc4cc(C)ccc43)c1CC2C (stereo not given) | 32.6% | 34.3% | 29.4% | 50.4% | 34.5% | 24.7% | 13.6% | 31.6% | 43.1% | 59% | 46.7% | 45.2% | 62.3% | 39% | 53.3% | 39.4% | 37.3% | 0.985% (active) | 21.6% | 27.8%
